Results from PubChem BioAssay AID1159580 (chemical genetic matrix, 2015).
Hit rate of the full screen: of about 5,500 compounds, about 2,000 (36%) were called active. About 18% were inconclusive and are not listed. No stated cut-off is given here; in the data, active means normalized growth mostly below about 0.91 (no sharp cut-off); inconclusive means no clear call, values can overlap the other calls; inactive means mostly above about 0.92. This is one part of the list.

Test: chemical genetic growth profiling, strain panel (AID 1159580);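 further: tested at 20 µM; growth read once vehicle control cultures reached saturation at 30 °C; 1 = growth at the plate median or of vehicle wells; lower values mean less growth of the strain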
Conditions: growth OD

Measured: normalized growth

COc1cc2c(cc1OC)[C@@H]1C(=O)c3ccc4c(c3O[C@@H]1CO2)C=CC(C)(C)O4
inactive: S. cerevisiae deletion strains, locus YKL009W, strain mrt4, active compounds read low 0.999 | S. cerevisiae deletion strains, locus YKL068W, active compounds read low 0.982 | S. cerevisiae deletion strains, locus YKL085W, strain MDH1 (second series), active compounds read low 0.967 | S. cerevisiae deletion strains, locus YKL085W, strain MDH1, active compounds read low 0.967 | S. cerevisiae deletion strains, locus YKL160W, strain elf1, active compounds read low 0.973 | S. cerevisiae deletion strains, locus YKL190W, strain CNB1, active compounds read low 0.986 | S. cerevisiae deletion strains, locus YKR001C, strain vps1, active compounds read low 0.934 | S. cerevisiae deletion strains, locus YKR026C, strain gcn3, active compounds read low 1.01 | S. cerevisiae deletion strains, locus YKR091W, strain srl3, active compounds read low 1 | S. cerevisiae deletion strains, locus YLL001W, strain dnm1, active compounds read low 0.992 | S. cerevisiae deletion strains, locus YLL026W, active compounds read low 1.01 | S. cerevisiae deletion strains, locus YLL041C, strain sdh2, active compounds read low 1.01 | S. cerevisiae deletion strains, locus YLR027C, strain aat2, active compounds read low 0.982 | S. cerevisiae deletion strains, locus YLR039C, strain RIC1, active compounds read low 0.891 | S. cerevisiae deletion strains, locus YLR058C, strain SHM2, active compounds read low 0.983 | S. cerevisiae deletion strains, locus YLR102C, strain apc9, active compounds read low 0.982 | S. cerevisiae deletion strains, locus YLR113W, strain HOG1, active compounds read low 0.898 | S. cerevisiae deletion strains, locus YLR221C, strain rsa3, active compounds read low 0.983 | S. cerevisiae deletion strains, locus YLR258W, strain gsy2, active compounds read low 0.994 | S. cerevisiae deletion strains, locus YLR262C, strain YPT6 (second series), active compounds read low 0.868 | S. cerevisiae deletion strains, locus YLR262C, strain YPT6, active compounds read low 0.916 | S. cerevisiae deletion strains, locus YLR268W, strain sec22, active compounds read low 0.97 | S. cerevisiae deletion strains, locus YLR320W, strain mms22, active compounds read low 0.89 | S. cerevisiae deletion strains, locus YLR330W, strain CHS5, active compounds read low 0.986 | S. cerevisiae deletion strains, locus YLR342W, strain FKS1 (second series), active compounds read low 0.943 | S. cerevisiae deletion strains, locus YLR342W, strain FKS1, active compounds read low 0.946 | S. cerevisiae deletion strains, locus YLR357W, strain rsc2, active compounds read low 0.992 | S. cerevisiae deletion strains, locus YLR370C, strain arc18, active compounds read low 1.01 | S. cerevisiae deletion strains, locus YLR371W, strain rom2, active compounds read low 0.961 | S. cerevisiae deletion strains, locus YLR384C, strain iki3, active compounds read low 1.03 | S. cerevisiae deletion strains, locus YLR418C, strain cdc73, active compounds read low 0.962 | S. cerevisiae deletion strains, locus YML016C, strain PPZ1, active compounds read low 0.981 | S. cerevisiae deletion strains, locus YML032C, strain rad52, active compounds read low 0.964 | S. cerevisiae deletion strains, locus YML120C, strain ndi1, active compounds read low 0.979 | S. cerevisiae deletion strains, locus YML124C, strain tub3, active compounds read low 0.982 | S. cerevisiae deletion strains, locus YMR058W, strain fet3, active compounds read low 0.978 | S. cerevisiae deletion strains, locus YMR078C, strain ctf18, active compounds read low 0.952 | S. cerevisiae deletion strains, locus YMR125W, strain sto1, active compounds read low 1.02 | S. cerevisiae deletion strains, locus YMR129W, active compounds read low 0.995 | S. cerevisiae deletion strains, locus YMR205C, strain PFK2, active compounds read low 0.92 | S. cerevisiae deletion strains, locus YMR223W, strain ubp8, active compounds read low 0.954 | S. cerevisiae deletion strains, locus YMR231W, strain pep5, active compounds read low 1.02 | S. cerevisiae deletion strains, locus YMR263W, strain SAP30, active compounds read low 1 | S. cerevisiae deletion strains, locus YMR307W, strain GAS1, active compounds read low 0.86 | S. cerevisiae deletion strains, locus YNL067W, strain RPL9B, active compounds read low 1.01 | S. cerevisiae deletion strains, locus YNL071W, strain lat1, active compounds read low 0.942 | S. cerevisiae deletion strains, locus YNL128W, strain TEP1, active compounds read low 0.995 | S. cerevisiae deletion strains, locus YNL153C, strain GIM3, active compounds read low 1.02 | S. cerevisiae deletion strains, locus YNL183C, strain NPR1, active compounds read low 0.896 | S. cerevisiae deletion strains, locus YNL209W, strain ssb2, active compounds read low 1.03 | S. cerevisiae deletion strains, locus YNL233W, strain BNI4, active compounds read low 1 | S. cerevisiae deletion strains, locus YNL248C, strain rpa49, active compounds read low 1.02 | S. cerevisiae deletion strains, locus YNL250W, strain rad50, active compounds read low 0.972 | S. cerevisiae deletion strains, locus YNL271C, strain bni1, active compounds read low 0.963 | S. cerevisiae deletion strains, locus YNL298W, strain CLA4, active compounds read low 0.984 | S. cerevisiae deletion strains, locus YNL307C, strain MCK1, active compounds read low 0.929 | S. cerevisiae deletion strains, locus YNL322C, strain KRE1 (second series), active compounds read low 1.02 | S. cerevisiae deletion strains, locus YNL322C, strain KRE1, active compounds read low 0.987 | S. cerevisiae deletion strains, locus YNR049C, strain mso1, active compounds read low 1.01 | S. cerevisiae deletion strains, locus YNR052C, strain pop2, active compounds read low 0.951 | S. cerevisiae deletion strains, locus YOL006C, strain TOP1, active compounds read low 0.908 | S. cerevisiae deletion strains, locus YOL012C, strain htz1 1.09 | S. cerevisiae deletion strains, locus YOL147C, strain pex11, active compounds read low 0.969 | S. cerevisiae deletion strains, locus YOR001W, strain rrp6, active compounds read low 0.997 | S. cerevisiae deletion strains, locus YOR061W, strain CKA2, active compounds read low 0.987 | S. cerevisiae deletion strains, locus YOR069W, strain VPS5, active compounds read low 0.985 | S. cerevisiae deletion strains, locus YOR070C, strain gyp1, active compounds read low 1.01 | S. cerevisiae deletion strains, locus YOR080W, strain dia2, active compounds read low 1.02 | S. cerevisiae deletion strains, locus YOR083W, strain WHI5, active compounds read low 0.943 | S. cerevisiae deletion strains, locus YOR106W, strain vam3, active compounds read low 0.98 | S. cerevisiae deletion strains, locus YOR136W, strain idh2, active compounds read low 0.983 | S. cerevisiae deletion strains, locus YOR144C, strain elg1, active compounds read low 0.979 | S. cerevisiae deletion strains, locus YOR184W, strain ser1, active compounds read low 0.899 | S. cerevisiae deletion strains, locus YOR231W, strain MKK1, active compounds read low 0.953 | S. cerevisiae deletion strains, locus YOR265W, strain rbl2, active compounds read low 1.01 | S. cerevisiae deletion strains, locus YOR270C, strain vph1, active compounds read low 0.922 | S. cerevisiae deletion strains, locus YOR290C, strain snf2, active compounds read low 1.01 | S. cerevisiae deletion strains, locus YOR316C, strain cot1, active compounds read low 0.966 | S. cerevisiae deletion strains, locus YPL051W, strain arl3, active compounds read low 0.973 | S. cerevisiae deletion strains, locus YPL055C, strain LGE1, active compounds read low 0.995 | S. cerevisiae deletion strains, locus YPL078C, strain atp4, active compounds read low 1.01 | S. cerevisiae deletion strains, locus YPL106C, strain sse1, active compounds read low 1.06 | S. cerevisiae deletion strains, locus YPL240C, strain hsp82, active compounds read low 1.04 | S. cerevisiae deletion strains, locus YPL241C, strain CIN2, active compounds read low 0.986 | S. cerevisiae deletion strains, locus YPL256C, strain CLN2, active compounds read low 0.928 | S. cerevisiae deletion strains, locus YPR119W, strain clb2, active compounds read low 0.983 | S. cerevisiae deletion strains, locus YPR141C, strain kar3, active compounds read low 0.95 | S. cerevisiae deletion strains, locus YPR163C, strain tif3, active compounds read low 0.975 | S. cerevisiae deletion strains, locus YPR167C, strain met16, active compounds read low 0.967 | S. cerevisiae deletion strains, strain wtn01, active compounds read low 0.971 | S. cerevisiae strains, strain wild type, active compounds read low 0.984
